RORg inh: blocks mouse ROR gamma transcriptional activity; Potency, µM (doses to about 53.6 µM), for the others: at the highest dose activity change, negative = inhibition, most hits filed as inhibitors; P51450; hit rate 5.4% among 310,000; Drosophila S2 Gal4-RORgamma UAS-luciferase reporter, 20 h; note: potency is the fitted concentration of half-maximal effect; nearly all actives have a fitted effect of over 60% in size
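A Gal4/UAS one-hybrid system in insect cells: metallothionein-promoter Gal4–ROR gamma fusion plus Photinus luciferase reporter. Copper sulfate 700 uM final, 20 hr ambient incubation, luminescent detection after 10 min with reagent.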
rTrxR1 inhibitor: rat TrxR1 inhibition; O89049; recombinant rTrxR1, NADPH fluorescence consumption, selenite substrate; Potency, µM (top dose mostly 114 µM), for the others: top-dose activity change, negative = inhibition, actives largely listed as inhibitors; hit rate 1% among 390,000; AID 588453; note: potency is the fitted concentration of half-maximal effect; nearly all actives have a fitted effect of over 65% in size
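Rat TrxR1 (90 nM in the dispensed reagent) was pre-reduced with 400 uM NADPH for 5 min at room temperature, then incubated with compound for 15 min. After 400 uM selenite was added, NADPH fluorescence (Ex 340/Em 450 nm) was followed for 8 min.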
TrxR1 substrate: rat thioredoxin reductase 1 substrate activity. O89049. purified TrxR1 substrate turnover, NADPH consumption readout. Potency, µM (highest dose often 114 µM), for inactives: top-dose activity change, negative = substrate turnover. hit rate 0.01% among 390,000; note: potency is the fitted concentration of half-maximal effect; nearly all actives have a fitted effect of over 50% in size
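Rat TrxR1, dispensed at 90 nM, was prereduced with 400 uM NADPH (final) for 5 min at ~22 deg C, then incubated with compound 15 min before 400 uM selenite. A first-read NADPH fluorescence drop versus no-compound background flagged substrates.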
GALK inh: blocks human galactokinase activity; Purified GALK, Kinase-Glo residual ATP luminescence; Potency, µM (series often up to 57.5 µM), for inactives: top-dose activity change, negative = inhibition, usual class: inhibitors; hit rate 0.007% among 270,000; AID 1868; note: potency is the fitted concentration of half-maximal effect
Target sequence (P51570 whole entry, looked up): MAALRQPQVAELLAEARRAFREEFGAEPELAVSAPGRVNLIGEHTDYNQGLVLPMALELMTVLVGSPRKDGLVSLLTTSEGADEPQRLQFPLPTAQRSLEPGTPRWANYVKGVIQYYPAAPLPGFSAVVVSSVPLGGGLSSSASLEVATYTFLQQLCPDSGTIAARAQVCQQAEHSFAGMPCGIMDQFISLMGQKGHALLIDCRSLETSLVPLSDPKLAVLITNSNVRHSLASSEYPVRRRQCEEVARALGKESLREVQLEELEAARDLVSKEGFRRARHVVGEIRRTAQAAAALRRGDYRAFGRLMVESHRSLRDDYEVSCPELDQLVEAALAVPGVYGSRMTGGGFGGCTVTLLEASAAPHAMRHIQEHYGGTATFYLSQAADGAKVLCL
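Human GALK (5 nM) with 35 uM ATP and 100 uM galactose in 20 mM HEPES pH 8.0, 5 mM MgCl2, 60 mM NaCl, 1 mM DTT, 0.01% BSA. After 1 h at room temperature, leftover ATP was read by Kinase-Glo Plus luminescence.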
Gal4-VP16 FLuc: Gal4-VP16 reporter inhibition counter-screen; Drosophila S2 Gal4-VP16 UAS-luciferase, luminescence, 20 h; Potency, µM (series often up to 53.6 µM), without a hit: at the top dose activity, negative = inhibition, most hits filed as inhibitors; hit rate 3.5% among 310,000;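 note: Gal4-VP16 expression switched on by copper sulfate through the metallothionein promoter; potency is the fitted concentration of half-maximal effect; nearly all actives have a fitted effect of over 50% in size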
FBPA coupling cs: inhibits coupling enzyme system, counter-screen for aldolase hits. coupling enzyme system counterscreen, AmpLite Red fluorescence. activity change, negative = inhibition, % at 58.2 µM, hits read low. hit rate 0.67% among 290,000. AID 2472; in the data active = activity change below about -30%
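Activity here indicates interference with the coupling reaction, not aldolase inhibition. Compounds at 57.5 uM final met coupling enzymes for 10 min at RT; substrate and AmpLite Red detection followed, with a 525/598 nm fluorescence read after 20 min.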
Numbers without * were called inactive; ? = inconclusive; . = no result shown; [ ] = dose if it differs, or a comment. The list is not random: actives were taken first. Their share in the collection is about 5.9%. Unless noted, calls come from the whole dose curve; as a rule, active = well fitted curve in the direction sought with a large enough effect; inconclusive = small, poorly fitted or top-dose-only effect, or another doubt; inactive = no such curve, though single readings can be large; an effect the other way counts as inactive or inconclusive. % is set by controls: 0 for no effect and ±100 for the full control effect.

SMILES	RORg inh	rTrxR1 inhibitor	TrxR1 substrate	GALK inh	Gal4-VP16 FLuc	FBPA coupling cs
CCOC(=O)COc1ccc(S(=O)(=O)NCc2ccncc2)cc1	?	2.1%	7.3%	0.3%	11.2µM*	-4.5
CCOc1ccc(Cn2nnc(C(=O)NCCc3ccccc3)c2N)cc1	-5.0%	4.0%[57.1 µM]	-11.5%[57.1 µM]	1.2%	0.8%	1.3
CCn1c(-c2ccc(N)cc2)nc2ccccc21	4.0%	19.3%	98.3%	0.2%	8.4%	-2.4
CCOC(=O)c1sc(NC(=S)NC(=O)CC(C)C)cc1C	5.62µM*	-8.9%	-9.0%	-1.4%	?	1.1
O=C1C=C(NCc2ccccc2)c2ccccc2C1=O	15.8µM*	?	15.8µM*	?	?	-86.7*
OCC1(CO)COC(/C=C/c2ccccc2)=N1	21.9%	12.1%	-1.3%	-2.6%	4.9%	0.0
CN(CC(=O)NC(c1ccccc1)c1ccccc1)Cc1nc2ccccc2c(=O)[nH]1	?	0.5%	-3.7%	3.1%	12.6µM*	0.3
CC(C)(C)c1nnc(N/N=C/c2ccccc2)n(N)c1=O	3.98µM*	-11.7%	-15.1%	-0.1%	5.62µM*	-0.7
Cn1nc(CC(=O)NCc2ccc(C(F)(F)F)cc2)c2ccccc2c1=O	18.9%	17.5%	2.5%	-1.9%	?	1.0
CCc1ccc(C2c3c(oc4ccc(F)cc4c3=O)C(=O)N2CCc2ccc(OC)cc2)cc1 (stereo not given)	.	28.8%	5.2%	.	.	.
Cc1cccc(NC(=S)N=Nc2c(O)n(CN3CCOCC3)c3ccccc23)c1C	0.708µM*	3.3%	-6.6%	-0.3%	1.12µM*	-2.0
O=C(N/N=C/c1ccco1)c1cccc(N2Cc3ccccc3C2)c1	13.4%	50.1µM*	2.5%	7.6%	5.7%	-5.3
CCCCn1c(SCC(=O)Nc2ccc(OC)cc2)nc2ccc(N3CCOCC3)cc2c1=O	?	-13.7%	4.0%	1.1%	10µM*	-31.6*
O=C(N/N=C/c1sc(=O)n(Cc2ccc(Br)cc2)c1Cl)c1ccco1	11.2µM*	?	2.9%	7.5%	?	.
COc1ccccc1/C=N/Nc1cc(N(C)C)nc(N(C)C)n1	-14.5%	8.8%[57.1 µM]	2.1%[57.1 µM]	4.4%	-11.8%	-31.2*
Oc1[nH]c2ccccc2c1N=NC(=S)NCC1CCCO1 (stereo not given)	-12.8%	?	-22.3%	-2.7%	-10.1%	3.1
COC(C/C=C\C(=O)[C@H](C)OCc1ccccc1)OC	.	44.7µM*	-2.7%	.	.	.
NC(=O)N1c2ccccc2C=Cc2ccccc21	-14.5%	-4.0%[57.1 µM]	2.1%[57.1 µM]	-0.9%	-10.3%	1.9
COc1cc(/C=C2\SC(=O)NC2=O)ccc1Oc1cnccn1	24.5%	-5.2%	-15.2%	0.5%	-1.1%	0.2
CC(C)CNC(=O)c1cccc(NC(=O)CSc2ccccc2)c1	16.2%	4.0%[57.1 µM]	0.9%[57.1 µM]	2.4%	6.0%	-3.0
Cn1c(Cc2ccccc2)n[nH]c1=S	?	0.7%	1.5%	0.7%	-28.3%	-0.3
Cc1cc(-c2n[nH]c(=S)n2Cc2ccccc2)cs1	5.62µM*	-5.9%	6.1%	3.3%	?	3.0
C=CCOc1c2ccc(C(=O)NC3CCCc4ccccc43)cc2nn1C (stereo not given)	-7.1%	20.3%	22.4%	.	0.4%	0.4
CC(=O)Nc1nc2n(n1)C(c1ccc(F)cc1)C=C(c1ccccc1)N2 (stereo not given)	-12.1%	?	17.1%	0.4%	-14.8%	-24.2
COc1ccc(C2CC(C(F)(F)F)n3nc(C(=O)N(C)Cc4cn(C)nc4C)c(Cl)c3N2)cc1 (stereo not given)	?	2.1%	-2.3%	-3.1%	2.1%	0.0
SMILES	RORg inh	rTrxR1 inhibitor	TrxR1 substrate	GALK inh	Gal4-VP16 FLuc	FBPA coupling cs
Cc1cc(OC(C)C(=O)NC(Cc2c[nH]c3ccc(O)cc23)C(=O)O)c2c(C)c(C)c(=O)oc2c1 (stereo not given)	-2.7%	11.2µM*	25.2%	.	-2.5%	-10.7
Cc1cc(C)n(Cc2n[nH]c(=S)n2Cc2ccccc2)n1	11.2µM*	-19.7%	0.1%	0.2%	?	4.8
O=C(N/N=C/c1ccc(Br)s1)c1ccco1	6.31µM*	?	-5.2%	5.5%	10µM*	0.5
Cc1ccc(S(=O)(=O)N2CCCc3cc(NS(=O)(=O)c4ccc(C)c(C)c4)ccc32)cc1	.	18.3%[57.1 µM]	2.4%[57.1 µM]	.	.	.
CCN(Cc1ccccc1)C(=O)c1cc(S(=O)(=O)N2CCOCC2)ccc1N1CCCC1	.	-7.6%	-10.2%	.	.	.
Cc1ccc(C(=O)NC(=S)Nc2cccc(-c3nc4ccccc4s3)c2)cc1	-16.8%	2.5%	-0.7%	2.4%	3.0%	1.0
O=C(NC1CCCCC1)c1cccc(Cn2cc(Cl)cn2)c1	2.6%	14.5%	-4.2%	-0.6%	-2.4%	2.3
Cc1nn(-c2ccccc2)c(Cl)c1/C=N/Nc1nc2ccccc2n1C	1.12µM*	11.2%	-0.7%	.	3.55µM*	-17.5
COc1ccc(NC(=S)Nc2cccc(C(F)(F)F)c2)c(C)c1	10µM*	?	-12.0%	-2.1%	?	-0.5
COc1ccccc1C(=O)Nc1nc(-c2ccc(S(=O)(=O)N3CCOCC3)cc2)cs1	-22.3%	23.7%	6.7%	-0.9%	3.16µM*	-1.0
CCN(CC)C(=O)c1cc([N+](=O)[O-])cc2c1-c1ccc([N+](=O)[O-])cc1C2=C(C#N)C#N	?	25.1µM*	-4.4%	2.7%	20µM*	-33.6*
Cc1cc(C)c(C#N)c(Nc2ccccc2Cl)n1	-11.5%[10 µM]	-3.3%	12.9%[57.1 µM]	5.1%	-3.2%	-0.3
O=C(COC(=O)c1cc(=O)[nH]c2ccccc12)Nc1ccc(F)cc1F	.	11.0%[57.1 µM]	7.1%	.	.	.
CCOC(=O)C(=O)N(Nc1ccc(C)cc1)c1ccc(C)cc1	-28.8%	-18.3%	-14.7%	-1.2%	24.0%	0.7
COc1ccc(CC(=O)NC(C)C2COc3ccccc3O2)cc1OC (stereo not given)	13.7%	27.4%	-0.1%	11.9%	5.9%	3.6
Cc1ccccc1CCNC(=O)c1ccc2c(c1)nc1n2CCOC1	.	19.0%[57.1 µM]	4.8%[57.1 µM]	.	.	.
O=C(C=Cc1ccco1)c1cc(Cl)ccc1O	.	1.0%[11.4 µM]	3.7%[11.4 µM]	.	.	.
c1csc(C2C3=C(Nc4ncnn42)c2ccccc2OC3)c1 (stereo not given)	-35.8%	79.4µM*	18.2%	1.6%	2.6%	-3.1
O=C(/C=C/c1ccco1)NCc1ccc(F)cc1	6.6%	?	7.8%[57.1 µM]	-1.2%	1.8%[10 µM]	-2.1
CN(C(=O)c1cccc(NC(=O)Cc2ccc(NC(=O)C3CCN(C(=O)C4CC4)CC3)cc2)c1)C1CC1	.	-8.8%	-3.8%	.	.	.
COc1ccc(OCc2cn(CC(=O)c3ccc(O)cc3)nn2)cc1	.	-12.5%	-1.8%	.	.	.
COc1cc(OC)cc(C(=O)N2CCN(Cc3ccccc3[N+](=O)[O-])CC2)c1	11.5%	18.4%[57.1 µM]	-15.2%[57.1 µM]	10.2%	9.7%	2.7
O=C(CNc1ccc2c(c1)OCO2)N/N=C\c1cn(Cc2ccc(F)cc2)c2ccccc12	?	.	.	0.0%	10µM*	-14.1
Cc1cccc(Cc2c(C)[nH]c(=O)c(C#N)c2C)c1	-30.6%	36.7%	4.7%	-0.1%	11.3%	-1.4

High-throughput results from PubChem BioAssay.
